Results filed as inconclusive are left out. Where a call stands in place of a potency, no number is given. Activity calls are given as the source filed them. The call rests on the fitted dose curve; in most records, active means well fitted activation curve with a large enough effect; inconclusive means small, poorly fitted or top-dose-only effect; inactive means flat fitted curve, though single readings scatter. Positions of bridges follow the written chain, without caps; N, C: chain ends. Non-standard residues stand in square brackets, D forms with d. Residues, ends and D or L forms follow the SMILES beside them. *: point of attachment. X1 = CC[C@@H](C)[C@@H](N)C1=N[C@H](C(=O)*)CS1; d(aIle) = CC[C@H](C)[C@@H](N)C(=O)O; dOrn = NCCC[C@@H](N)C(=O)O

A short description of this assay: qHTS assay to identify small molecule phospholipidosis (PLD) inducers (AID 1259344). To be noted: HepG2 phospholipidosis, LipidTOX Red imaging, 24 h; series mostly up to 38.3 µM. From the text:
National Center for Advancing Translational Sciences [NCATS]
Drug-induced Phospholipidosis (PLD) caused by cationic amphiphilic drugs is characterized by the appearance of unicentric or multicentric-lamellar bodies when viewed under electron microscope. Electron microscopy is the gold standard method for PLD detection, however, this method is time-consuming and labor intensive, making it unsuitable for evaluating a large set of compounds. A cell-based phospholipidosis assay has been developed using the LipidTox reagent in HepG2 cells and miniaturized into a 1536-well plate format. Drug induced phospholipid accumulation is stained with the LipidTox dyes in red color which then is determined using an automated high content screening system.
HepG2 cells are dispensed at 900 cells/3 uL/well into Collagen I-coated 1536-well black-wall/clear-bottom assay plates (Greiner Bio-One, Monroe, NC) using the Multidrop Combi 8 channel dispenser (Thermo Fisher, Waltham, MA, USA). The assay plates are incubated at 37 C for 4 hours to allow the cell attachment. 3 uL of 1:500 LipidTOX Red dye is added using the dispenser, and then 23 nL compounds are added via a Wako Pintool station (Wako Automation, San Diego, CA). Amiodarone, a known PLD inducer, was used as a positive control and DMSO was used as a negative control. The assay plates were then incubated at 37 C for 24 hours.
For fixations, 4 uL of 8% paraformaldehyde fixative solution containing 10 ug/mL Hoechst 33342 in Dulbecco's phosphate-buffered saline (DPBS) is added using a Kalypsys washer/dispenser (Kalypsys, San Diego, CA, USA). After incubation at room temperature for 30 min, the assay plates are washed once with DPBS using a Kalypsys washer/dispenser. The assay plates are then sealed and stored at 4 C before imaging. The fluorescence intensities (595 nm excitation, 615 nm emission for LipidTOX; 352 nm excitation, 461 nm emission for Hoechst 33342) are measured using an ImageXpress Micro Widefield High Content Screening System (Molecular Devices, Sunnyvale, CA, USA) with a 20x Plan Fluor objective. Images are acquired for one site in each well and analyzed with the MetaXpress software (Molecular Devices) using the Transfluor module. Several algorithmic outputs, such as pit count per well, pit count per cell, pit integrated intensity per well, and pit integrated intensity per cell, are used for quantitative image analysis for PLD.
Regarding `O=C1c2ccccc2C(=O)C1c1ccc(F)cc1`, the Potency entry was “inactive”.
As for `O=C(CCN1CCC(c2ccccc2)C1)c1ccc2c(c1)OCCO2` (stereo not given), the entry is “inactive”; as for `Cc1cc(=O)c(C(=O)N[C@@H](C(=O)N[C@@H]2C(=O)N3C(C(=O)O)=C(CSc4nnnn4C)CS[C@H]23)c2ccc(O)cc2)c[nH]1`, “inactive”; as for `CN[C@@H]1[C@@H](O[C@H]2O[C@H](CO)[C@@H](N)[C@H](O)[C@H]2O)O[C@H]2C[C@@H](N)[C@@H](O[C@H]3[C@H](O)[C@@H](O)[C@H](N)C[C@@H]3N)O[C@@H]2[C@@H]1O`, “inactive”.
As for `O=C(O)c1cc2cc(Cc3cccnc3)ccc2o1`, the entry is “inactive”; as for `CN1CC[C@H](c2c(O)cc(O)c3c(=O)cc(-c4ccccc4Cl)oc23)[C@H](O)C1`, “inactive”; as for `O=C(O)/C=C/C(O)c1ccc(Cl)cc1` (stereo not given), “inactive”.
As for `CCCCCCCCCCCCOS(=O)(=O)O`, the entry is “inactive”; as for `CN=C(N)NCCC[C@H](N)C(=O)O`, “inactive”; as for `CNC(=O)C[C@@H](N)C(=O)N[C@@H](C(=O)N[C@@H]1C(=O)N2[C@@H]1SC(C)(C)[C@@H]2C(=O)O)c1ccc(O)cc1`, “inactive”.
Consider `CC(C)(COP(=O)(O)OP(=O)(O)OC[C@H]1O[C@@H](n2cnc3c(N)ncnc32)[C@H](O)[C@@H]1OP(=O)(O)O)C(O)C(=O)NCCC(=O)NCCS` (stereo not given in full), for which the Potency result was “inactive”.
As for `CC1CCCCN1CCCOC(=O)c1ccccc1` (stereo not given), the entry is “inactive”; as for `CCOc1ccc(NC(=S)Nc2ccc(OCC)cc2)cc1`, “inactive”.
As for `O=C(O)COc1ccc(C(=O)c2cccs2)c(Cl)c1Cl`, the entry is “inactive”; as for `COC1[C@@H](O[C@@H]2O[C@H](C)[C@@H](O[C@H]3C[C@@](C)(O)[C@H](OC(=O)CC(C)C)[C@H](C)O3)[C@H](N(C)C)[C@H]2O)[C@@H](CC=O)C[C@@H](C)[C@@H](O)/C=C/C=C/C[C@@H](C)OC(=O)C[C@H]1OC(C)=O` (stereo not given in full), “inactive”; as for `CC(C)COC(=O)OCN1C(=O)CN(CCN2CC(=O)N(COC(=O)OCC(C)C)C(=O)C2)CC1=O`, “inactive”.
As for `O=C(O)CCCC/C=C(\c1ccccc1)c1cccnc1`, the entry is “inactive”.
As for `CC[N+](CC)(CC)CCC(O)(c1ccccc1)C1CCCCC1` (stereo not given), the Potency entry is “inactive”.
As for `NC[C@H]1O[C@H](O[C@H]2[C@H](O)[C@@H](O[C@H]3O[C@H](CO)[C@@H](O)[C@H](N)[C@H]3O)[C@H](N)C[C@@H]2N)[C@H](N)C[C@@H]1O`, the entry is “inactive”.
As for `OCC1(CO)COC(C(Cl)(Cl)Cl)OC1`, the entry is “inactive”.
Turning to `NC[C@@H]1CC[C@@H](N)[C@@H](O[C@H]2[C@H](O)[C@@H](O[C@H]3O[C@H](CO)[C@@H](O)[C@H](N)[C@H]3O)[C@H](N)C[C@@H]2N)O1`, the Potency entry was “inactive”.
As for `C=C(Nc1ccc(OCC)cc1)Nc1ccc(OCC)cc1`, the entry is “inactive”.
As for `Nc1ccc(N)c([N+](=O)[O-])c1`, the entry is “inactive”; as for `CC(C)c1ncc([N+](=O)[O-])n1C`, “inactive”; as for `CC[C@@]1([C@@H]2O[C@@H]([C@H]3O[C@@](O)(CO)[C@H](C)C[C@@H]3C)C[C@@H]2C)CC[C@H]([C@]2(C)CC[C@]3(C[C@H](O)[C@@H](C)[C@@H]([C@@H](C)[C@@H](OC)[C@H](C)C(=O)O)O3)O2)O1` (stereo in doubt), “inactive”.
As for `O=S(=O)(O)CC(S)CS` (stereo not given), the entry is “inactive”.
With `CCCOC(=O)c1ccccc1O`, the Potency entry is “inactive”.
As for `NC(=O)C1c2ccccc2CCc2ccccc21`, the entry is “inactive”; as for `CO[C@H](C(=O)[C@@H](O)[C@@H](C)O)C1Cc2cc3cc(O[C@H]4C[C@@H](O[C@H]5C[C@@H](O)[C@H](O)[C@@H](C)O5)[C@@H](O)[C@@H](C)O4)c(C)c(O)c3c(O)c2C(=O)[C@H]1O[C@H]1C[C@@H](O[C@H]2C[C@@H](O[C@H]3C[C@](C)(O)[C@H](O)[C@@H](C)O3)[C@H](O)[C@@H](C)O2)[C@H](O)[C@@H](C)O1` (stereo not given in full), “inactive”; as for `COC1=C(OC)C(=O)C(C/C=C(\C)CC/C=C(\C)CC/C=C(\C)CC/C=C(\C)CC/C=C(\C)CC/C=C(\C)CC/C=C(\C)CC/C=C(\C)CC/C=C(\C)CCC=C(C)C)=C(C)C1=O`, “inactive”.
As for `N#Cc1c(N(CC(=O)O)CC(=O)O)sc(C(=O)O)c1CC(=O)O`, the entry is “inactive”.
As for `O=P(O)(O)CP(=O)(O)O`, the entry is “inactive”; as for `OCl`, “inactive”.
Take `C=C1C(=C/C=C2\CCC[C@]3(C)[C@@H]([C@H](C)CCCC(C)C)CC[C@@H]23)C[C@@H](O)C[C@@H]1O`: the Potency entry is “inactive”.
For the molecule `CCN(CC)CCOC[C@H]1O[C@@H](O)[C@H](OCCN(CC)CC)[C@@H](O)[C@@H]1O`, the Potency entry was “inactive”.
As for `CC[C@@H](C)[C@@H](N)C1=N[C@H](C(=O)N[C@@H](CC(C)C)C(=O)N[C@@H](CCC(=O)O)C(=O)N[C@@H](C(=O)N[C@@H]2CCCCNC(=O)[C@@H](CC(N)=O)NC(=O)[C@@H](CC(=O)O)NC(=O)[C@@H](Cc3cnc[nH]3)NC(=O)[C@@H](Cc3ccccc3)NC(=O)[C@@H]([C@H](C)CC)NC(=O)[C@@H](CCCN)NC2=O)[C@@H](C)CC)CS1` (X1-LE[d(aIle)][dK][dOrn][dI][dF][dH][dD][dN]; lactam 4-C), the entry is “inactive”; as for `O=C(O)c1cc(O)c2c(c1)[C@H]([C@H]1c3cc(C(=O)O)cc(O)c3C(=O)c3c(O[C@@H]4O[C@H](CO)[C@@H](O)[C@H](O)[C@H]4O)cccc31)c1cccc(O[C@@H]3O[C@H](CO)[C@@H](O)[C@H](O)[C@H]3O)c1C2=O`, “inactive”.
For the molecule `COc1ccc(/C=C/C(=O)Nc2ccccc2C(=O)O)cc1OC`, the Potency result is “inactive”.
Regarding `CCN(CC)C(=O)c1cccnc1`, the Potency entry was “inactive”.
Turning to `O=C(CCCN1CCN2CCCC2C1)c1ccc(F)cc1` (stereo not given), the Potency result is “inactive”.

Source of the values: PubChem BioAssay (Tox21).
